{"source": "paper PMC4336329", "about": "(PLoS ONE, 2015)", "note": "Screen size: about 310,000 compounds; about 14,000 (4.5%) showed an effect of 50% or more. Effects have a minus sign here. The full list was thinned out, with strong results kept by preference."}
{"target": "human ether-à-go-go-related gene (hERG) potassium channel (human, UniProt Q12809)", "sequence (Q12809 whole entry, looked up)": "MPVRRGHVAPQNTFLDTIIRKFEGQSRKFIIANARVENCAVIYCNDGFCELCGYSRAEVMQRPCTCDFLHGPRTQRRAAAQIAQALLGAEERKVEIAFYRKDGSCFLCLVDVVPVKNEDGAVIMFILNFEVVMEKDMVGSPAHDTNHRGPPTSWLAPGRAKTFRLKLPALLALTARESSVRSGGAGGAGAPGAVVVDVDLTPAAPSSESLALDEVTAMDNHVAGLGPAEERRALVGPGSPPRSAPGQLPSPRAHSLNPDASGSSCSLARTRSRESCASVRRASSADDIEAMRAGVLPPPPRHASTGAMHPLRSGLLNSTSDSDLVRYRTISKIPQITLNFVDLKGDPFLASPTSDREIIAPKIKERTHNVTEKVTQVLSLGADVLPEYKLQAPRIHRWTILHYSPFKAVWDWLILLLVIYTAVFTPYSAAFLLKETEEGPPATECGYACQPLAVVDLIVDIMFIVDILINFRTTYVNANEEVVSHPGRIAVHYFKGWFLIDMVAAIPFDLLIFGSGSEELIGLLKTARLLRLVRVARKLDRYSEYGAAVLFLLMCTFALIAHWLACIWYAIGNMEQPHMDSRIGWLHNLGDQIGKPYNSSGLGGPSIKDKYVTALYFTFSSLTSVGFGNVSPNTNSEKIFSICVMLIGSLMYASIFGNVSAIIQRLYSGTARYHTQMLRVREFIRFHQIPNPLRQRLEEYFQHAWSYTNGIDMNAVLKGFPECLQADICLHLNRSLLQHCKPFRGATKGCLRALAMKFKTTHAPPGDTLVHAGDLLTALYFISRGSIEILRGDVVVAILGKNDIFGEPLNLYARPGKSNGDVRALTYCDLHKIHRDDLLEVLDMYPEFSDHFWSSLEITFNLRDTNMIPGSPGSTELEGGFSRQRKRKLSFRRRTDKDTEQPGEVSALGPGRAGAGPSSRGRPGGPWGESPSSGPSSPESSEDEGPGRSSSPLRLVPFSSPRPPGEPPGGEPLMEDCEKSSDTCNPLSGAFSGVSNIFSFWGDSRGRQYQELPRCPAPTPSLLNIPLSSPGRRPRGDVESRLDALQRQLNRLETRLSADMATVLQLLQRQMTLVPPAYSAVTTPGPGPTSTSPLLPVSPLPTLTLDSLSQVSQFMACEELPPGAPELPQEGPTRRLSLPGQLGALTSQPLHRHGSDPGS", "test": "primary screen, population patch clamp on CHO cells stably expressing hERG; higher = less effect of the substance", "units": {"hERG current change (%, negative = inhibition) at 10uM": "%"}}
{"compound": "COc1ccccc1NC(=O)c1ccc(N2CC3CC(C2)c2cccc(=O)n2C3)c(NC(=O)c2cccnc2)c1", "note": "(stereo not drawn);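 also: peak tail current of the secondary pulse compared with the same well before compound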", "hERG current change (%, negative = inhibition) at 10uM": 6.33}
{"compound": "Cc1cc(OC(=O)c2ccccc2Cl)ccc1N1C(=O)CCC1=O", "hERG current change (%, negative = inhibition) at 10uM": -1.98}
{"compound": "COC(=O)c1ccccc1NC(=O)C12CC3CC(C1)CC(n1cnc(Cl)n1)(C3)C2", "hERG current change (%, negative = inhibition) at 10uM": -38.5}
{"compound": "CCn1cc(S(=O)(=O)NCc2ccccc2Br)cn1", "hERG current change (%, negative = inhibition) at 10uM": -1.6}
{"compound": "Cc1cc(CN(C)C(=O)CC2C(=O)NCCN2Cc2ccc(F)c(F)c2)on1", "note": "(stereo not drawn)", "hERG current change (%, negative = inhibition) at 10uM": 31.1}
{"compound": "CC(=O)c1ccc(NC(=O)Nc2ccncc2)cc1", "hERG current change (%, negative = inhibition) at 10uM": 15.3}
{"compound": "Fc1ccc(C2c3cccn3CCN2C(=S)Nc2cccc(Br)c2)cc1", "note": "(stereo not drawn)", "hERG current change (%, negative = inhibition) at 10uM": 19.4}
{"compound": "CCN(CC)C(=O)CSc1nc2c(sc(=S)n2CC)c(=O)n1-c1ccccc1", "hERG current change (%, negative = inhibition) at 10uM": -66.9}
{"compound": "Cc1cc(NC(=O)CSc2nc(=O)n(CCCN(C)C)c3c2CCCC3)no1", "hERG current change (%, negative = inhibition) at 10uM": -7.06}
{"compound": "CCOc1ccc(N2C(=O)CC(Sc3nc(-c4cccs4)cc(C(F)(F)F)c3C#N)C2=O)cc1", "note": "(stereo not drawn)", "hERG current change (%, negative = inhibition) at 10uM": 10.2}
{"compound": "O=C(c1ccccc1)N1CCCC(c2nc3c(nnn3Cc3ccccc3)c(=O)[nH]2)C1", "note": "(stereo not drawn)", "hERG current change (%, negative = inhibition) at 10uM": -3.63}
{"compound": "CCCc1nc2oc3c(NCc4ccccn4)ncnc3c2c2c1COC(C)(C)C2", "hERG current change (%, negative = inhibition) at 10uM": -17.8}
{"compound": "COc1ccc(CN2CCCC(C(=O)c3ccc4c(c3)OCO4)C2)c(F)c1", "note": "(stereo not drawn)", "hERG current change (%, negative = inhibition) at 10uM": -64.2}
{"compound": "O=C(Cn1cnc([N+](=O)[O-])c1)NCc1ccc(F)cc1", "hERG current change (%, negative = inhibition) at 10uM": 7.86}
{"compound": "CCOC(=O)c1oc2ccccc2c1CN1CCN(C(=O)c2ccccc2)CC1", "hERG current change (%, negative = inhibition) at 10uM": -41.7}
{"compound": "Cc1ccc(N2C(=O)C(Cl)=C(N3CCOCC3)C2=O)c(C)c1", "hERG current change (%, negative = inhibition) at 10uM": 14.6}
{"compound": "CC(C)Cn1c(N)c(C(=O)COC(=O)C2CC(=O)N(c3ccc4c(c3)OCCO4)C2)c(=O)n(C)c1=O", "note": "(stereo not drawn)", "hERG current change (%, negative = inhibition) at 10uM": -52.6}
{"compound": "COc1ccc(C(=O)N/C(=C\\c2ccccc2)C(=O)N2CCOCC2)cc1", "hERG current change (%, negative = inhibition) at 10uM": -8.27}
{"compound": "CC1CC(C)CN(C(=O)c2cc(-c3ccncc3)nc3ccccc23)C1", "note": "(stereo not drawn)", "hERG current change (%, negative = inhibition) at 10uM": -35.5}
{"compound": "CCN(CC(=O)NC(=O)NCc1ccccc1)Cc1ccccc1", "hERG current change (%, negative = inhibition) at 10uM": -20.6}
{"compound": "CCOC(=O)c1oc2ccccc2c1NC(=O)CN1CCOCC1", "hERG current change (%, negative = inhibition) at 10uM": 6.54}
{"compound": "C=CCn1c(NCc2ccccc2)nc2ccccc21", "hERG current change (%, negative = inhibition) at 10uM": -26.4}
{"compound": "O=C(c1cccc(S(=O)(=O)NCc2ccccc2)c1)N1CCN(c2cccc(C(F)(F)F)c2)CC1", "hERG current change (%, negative = inhibition) at 10uM": -4.17}
{"compound": "O=C(NCCc1ccccc1)C1CCC(=O)N(CCCN2CCCC2=O)C1", "note": "(stereo not drawn)", "hERG current change (%, negative = inhibition) at 10uM": 5.82}
{"compound": "Cc1oc(-c2cccc(Cl)c2)nc1CN1CCCC(C(=O)NC(C)c2ccc3c(c2)OCCO3)C1", "note": "(stereo not drawn)", "hERG current change (%, negative = inhibition) at 10uM": -57.5}
{"compound": "Cn1c(N)c(C(=O)COC(=O)c2ccco2)c(=O)n(C)c1=O", "hERG current change (%, negative = inhibition) at 10uM": 5.09}
{"compound": "COc1ccc(N2CC(C)Cn3c2nc2c3c(=O)[nH]c(=O)n2C)cc1", "note": "(stereo not drawn)", "hERG current change (%, negative = inhibition) at 10uM": -24.3}
{"compound": "Cn1c(CN2CCCC2)nc2cc(NC(=O)c3ccc(Cl)cc3)ccc21", "hERG current change (%, negative = inhibition) at 10uM": -82}
{"compound": "Cc1cccc(C)c1NC(=O)CN(C)CC(=O)Nc1sc2c(c1C(N)=O)CCC2", "hERG current change (%, negative = inhibition) at 10uM": -33.9}
{"compound": "O=C(NC(=S)NCCCN1CCOCC1)c1ccc(Br)cc1", "hERG current change (%, negative = inhibition) at 10uM": -42.9}
{"compound": "CCOC(=O)N1CCN(C(=O)COc2ccc3c(c2)C(=O)CC2(CCN(C(C)=O)CC2)O3)CC1", "hERG current change (%, negative = inhibition) at 10uM": -2.13}
{"compound": "COc1ccc(NC(=O)CN2CCN(CC#N)CC2)cc1", "hERG current change (%, negative = inhibition) at 10uM": -75.6}
{"compound": "COc1ccc(C2NC(=O)c3ccccc3N2)cc1OC", "note": "(stereo not drawn)", "hERG current change (%, negative = inhibition) at 10uM": 13}
{"compound": "COc1ccc(CCc2nnc(CCC(=O)N(C)Cc3ccnc4ccccc34)o2)cc1", "hERG current change (%, negative = inhibition) at 10uM": -37.7}
{"compound": "COC(=O)C(CCCCNC(=O)c1ccc([N+](=O)[O-])cc1)NC(=O)c1ccc([N+](=O)[O-])cc1", "note": "(stereo not drawn)", "hERG current change (%, negative = inhibition) at 10uM": -76.3}
{"compound": "CCCS(=O)(=O)c1c(S(=O)(=O)CCC)c2cc(CC)ccn2c1C(=O)OC", "hERG current change (%, negative = inhibition) at 10uM": -29.2}
{"compound": "O=C(CSc1ncccn1)N/N=C/c1ccccc1[N+](=O)[O-]", "hERG current change (%, negative = inhibition) at 10uM": 11.3}
{"compound": "Cc1ccc(S(=O)(=O)N2CCN(C)CC2)cc1C(=O)NC1CCCCC1", "hERG current change (%, negative = inhibition) at 10uM": -19.5}
{"compound": "CCCC(O)(CCN1CCOCC1)c1ccc(Cl)cc1", "note": "(stereo not drawn)", "hERG current change (%, negative = inhibition) at 10uM": 3.77}
{"compound": "Cc1cc(C)c(S(=O)(=O)N2CCN(C(=O)C3COc4ccccc4O3)CC2)c(C)c1", "note": "(stereo not drawn)", "hERG current change (%, negative = inhibition) at 10uM": -17}
{"compound": "O=C(NNC(=O)c1ccc(-n2cncn2)c([N+](=O)[O-])c1)c1ccccc1", "hERG current change (%, negative = inhibition) at 10uM": 9.34}
{"compound": "O=C(OC1Cn2c(=O)ccc(=O)n2C1)c1ccc([N+](=O)[O-])cc1", "hERG current change (%, negative = inhibition) at 10uM": -12.8}
